Assay results from PubChem BioAssay (NCI).
The panel holds about 79,000 compounds, 15% with a hit somewhere; the sample as a whole holds those more often. Unmarked numbers belong to inactive results. Active and inactive are the calls of the source. Rule as the data show it: active = growth inhibition above about 70%; inactive = the rest.

Experiments:
[1] = NCI Yeast Anticancer Drug Screen. Data for the rad50 strain (AID 155);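 also: 0% = growth of vehicle-only cultures of the same strain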; settings: S. cerevisiae rad50 strain growth inhibition, hits give high values
Procedure, shortened: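 A DNA repair-deficient yeast mutant serves as the test organism; compound-induced growth inhibition is calculated against vehicle-treated cells.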

[2] = NCI Yeast Anticancer Drug Screen. Data for the mec2-1 strain (AID 157); settings: S. cerevisiae mec2-1 strain, hits give high values
Procedure, shortened: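 Cells of the genetically defined mec2-1 yeast strain are incubated with test compound. Inhibition of growth is calculated against vehicle-treated controls.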

[3] = NCI Yeast Anticancer Drug Screen. Data for the sgs1 mgt1 strain (AID 161);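 also: 0% = growth of cultures given vehicle only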; settings: S. cerevisiae sgs1 mgt1 strain, hits give high values
Procedure, shortened: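 Inhibition of yeast growth, normalised to vehicle-treated controls, is reported for a strain bearing genetic alterations in DNA damage repair.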

[4] = NCI Yeast Anticancer Drug Screen. Data for the cln2 rad14 strain (AID 165);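 also: 0% = growth equal to vehicle treated cultures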; settings: S. cerevisiae cln2 rad14 strain, hits give high values
Procedure, shortened: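 The screen exposed genetically defined yeast (cln2 rad14) to test compounds and scored growth inhibition relative to vehicle-treated controls.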

[5] = NCI Yeast Anticancer Drug Screen. Data for the bub3 strain (AID 167); settings: S. cerevisiae bub3 mutant strain, hits give high values
Procedure, shortened: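 Inhibition values come from growth of compound-treated mutant yeast normalised to vehicle-treated controls.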

[6] = NCI Yeast Anticancer Drug Screen. Data for the mlh1 rad18 strain (AID 175); settings: S. cerevisiae mlh1 rad18 strain growth inhibition, hits give high values
Procedure, shortened: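 Compound-treated yeast growth, normalised to vehicle controls. Strain bears defined DNA repair mutations.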

[7] = at 5.0 µM (retest, dose inferred, filed as 0.5)
[8] = at 50.0 µM (retest, dose inferred, filed as 5.0)

Compound | growth inhibition [1, 7] | growth inhibition [1, 8] | growth inhibition ([1]; at 50.0 µM) | growth inhibition [2, 7] | growth inhibition [2, 8] | growth inhibition ([2]; at 50.0 µM) | growth inhibition [3, 7] | growth inhibition [3, 8] | growth inhibition ([3]; at 50.0 µM) | growth inhibition [4, 7] | growth inhibition [4, 8] | growth inhibition ([4]; at 50.0 µM) | growth inhibition [5, 7] | growth inhibition [5, 8] | growth inhibition ([5]; at 50.0 µM) | growth inhibition [6, 7] | growth inhibition [6, 8] | growth inhibition ([6]; at 50.0 µM)
COc1cccc2c1C(=O)c1c(O)c3c(c(O)c1C2=O)CC(O)(C(=O)CO)CC3OC1CC(N)C(I)C(C)O1 (configuration not stated) | 98% (active) | 98% (active) | 89.5% (active) | 98% (active) | 99% (active) | 88.8% (active) | 98% (active) | 98% (active) | 85.8% (active) | 95% (active) | 98% (active) | 87.4% (active) | 98% (active) | 98% (active) | 83.8% (active) | 96% (active) | 97% (active) | 91% (active)
NC1=NOC(=O)C1Cc1ccccc1 (configuration not stated) | -2% | -1% | 2.3% | 0% | -4% | 8% | -1% | -2% | 1.8% | -7% | -4% | 76.8% (active) | 2% | -3% | -6.95% | -2% | -2% | 15.6%
CC(=O)N(C)c1ccc(/C=C2\C=Cc3ccccc32)cc1 | 9% | 91% (active) | 41.2% | 4% | 94% (active) | 39.7% | 10% | 93% (active) | 26.3% | -4% | 81% (active) | 32.8% | 7% | 94% (active) | 72.2% (active) | 11% | 92% (active) | 56.3%
OC(C1CCCC1=N/N=C1/CCCC1C(O)(C(F)(F)Cl)C(F)(F)Cl)(C(F)(F)Cl)C(F)(F)Cl (configuration not stated) | -2% | 22% | 86.3% (active) | -2% | 25% | 89.3% (active) | -4% | 7% | 90.9% (active) | 1% | 26% | 88.8% (active) | 0% | 11% | 91.8% (active) | -3% | 33% | 92% (active)
CNCC(O)c1cccc(O)c1 (configuration not stated) | 7% | 11% | 74.9% (active) | 2% | -9% | 14.8% | 2% | -7% | 45% | 8% | -12% | 19% | 0% | -18% | 21.2% | 1% | -5% | 31%
O=[N+]([O-])c1ccc(Sc2ccc([N+](=O)[O-])o2)o1 | 93% (active) | 99% (active) | 99.2% (active) | 94% (active) | 100% (active) | 99.5% (active) | 97% (active) | 100% (active) | 99.4% (active) | 71% (active) | 99% (active) | 99.2% (active) | 96% (active) | 99% (active) | 99.5% (active) | 98% (active) | 99% (active) | 99.1% (active)
CN1C(=O)c2cccc3cc([N+](=O)[O-])cc(c23)C1=O | 6% | 80% (active) | 82.7% (active) | -16% | 76% (active) | 29.1% | 6% | 69% | 85.8% (active) | 17% | 80% (active) | 56.6% | 3% | 88% (active) | 64% | 15% | 53% | 56.6%
CC(=O)N(C1=CC(=O)c2ccccc2C1=O)c1ccc(C)cc1 | 16% | 99% (active) | 98.4% (active) | 31% | 97% (active) | 69.2% | 36% | 93% (active) | 91.6% (active) | 5% | 46% | 57.3% | 37% | 94% (active) | 93.5% (active) | 27% | 97% (active) | 58.1%
O=C(Cl)C(c1ccccc1)(c1ccccc1)c1ccccc1 | -3% | 98% (active) | 98.2% (active) | 14% | 97% (active) | 95.1% (active) | -10% | 98% (active) | 97.8% (active) | 18% | 98% (active) | 92% (active) | 10% | 98% (active) | 94.7% (active) | -8% | 99% (active) | 96.3% (active)
CC(C)C(Sc1nc(-c2ccccc2)c(-c2ccccc2)[nH]1)c1n[nH]c(=S)n1-c1ccccc1 (configuration not stated) | -1% | 97% (active) | 95.8% (active) | 12% | 98% (active) | 97.1% (active) | -13% | 98% (active) | 96.8% (active) | -24% | 97% (active) | 94.3% (active) | -1% | 98% (active) | 96.9% (active) | -3% | 97% (active) | 95.9% (active)
C=CCN1/C(=C\C=C\c2ccc3cc(C)ccc3[n+]2CC=C)C=Cc2cc(C)ccc21 | 58% | 97% (active) | 90.5% (active) | 63% | 99% (active) | 91.1% (active) | 90% (active) | 98% (active) | 92.6% (active) | 78% (active) | 98% (active) | 91.9% (active) | 83% (active) | 98% (active) | 91% (active) | 79% (active) | 98% (active) | 89.2% (active)
CC(CN(C)C)C(=O)/C=C/c1c(Cl)cccc1Cl (configuration not stated) | 2% | 88% (active) | 86.7% (active) | 8% | 96% (active) | 46.4% | 11% | 94% (active) | 90.2% (active) | 2% | 44% | 29.4% | -1% | 92% (active) | 74.9% (active) | 3% | 97% (active) | 96.5% (active)
c1ccc(Cn2nnc(-c3ccccc3)c2-c2ccccc2)cc1 | -2% | 90% (active) | 90.6% (active) | -12% | 97% (active) | 87.6% (active) | -6% | 96% (active) | 85.6% (active) | 6% | 97% (active) | 87.8% (active) | 17% | 96% (active) | 94% (active) | 14% | 94% (active) | 87.5% (active)
O=NNc1ccc(-c2ccc([N+](=O)[O-])cc2)cn1 | 18% | 47% | 25.4% | 11% | 37% | 5.85% | 8% | 31% | 30.6% | 26% | 31% | 34.2% | 14% | 18% | -11.7% | 10% | 48% | 30.1%
COc1ccc2c(c1)nc1cc(Cl)ccc1[n+]2C | 8% | 97% (active) | 82.2% (active) | 2% | 95% (active) | 52.5% | -5% | 97% (active) | 74.1% (active) | 0% | 97% (active) | 64.4% | 9% | 93% (active) | 86.3% (active) | 5% | 97% (active) | 85.3% (active)
O=C1c2cc([N+](=O)[O-])cc3cc([N+](=O)[O-])cc(c23)C(=O)N1CCCNCCNCCCN1C(=O)c2cc([N+](=O)[O-])cc3cc([N+](=O)[O-])cc(c23)C1=O | 85% (active) | 93% (active) | 61% | 32% | 96% (active) | 77.4% (active) | 93% (active) | 94% (active) | 80.9% (active) | 22% | 92% (active) | 83% (active) | 9% | 95% (active) | 83.7% (active) | 66% | 91% (active) | 77.3% (active)
O=C1OC(=O)c2cccc3cccc1c23 | 51% | 99% (active) | 98.8% (active) | 35% | 99% (active) | 99.1% (active) | 19% | 99% (active) | 98.5% (active) | 23% | 99% (active) | 98.5% (active) | 58% | 99% (active) | 99.5% (active) | 57% | 99% (active) | 98.4% (active)
C=CCOc1ccccc1C(=O)OC | 3% | 0% | -4.6% | 6% | -4% | 7.9% | -1% | -5% | 7.2% | 5% | -4% | 30.9% | -3% | -10% | -2.45% | 3% | -1% | 0.3%
O=C(C(/C=N\C(=S)Nc1ccccc1Cl)=C(/O)c1ccccc1)c1ccccc1 | 86% (active) | 99% (active) | 99.4% (active) | 81% (active) | 100% (active) | 99% (active) | 55% | 99% (active) | 99.3% (active) | 95% (active) | 99% (active) | 98.4% (active) | 99% (active) | 99% (active) | 99.3% (active) | 90% (active) | 99% (active) | 99.1% (active)
